A selection: hits, their analogues and other compounds. The true share with any hit is near 0.9%.
PPARg SRC-3 ag: agonists of human PPARgamma SRC-3 coactivator recruitment; biochemical PPARgamma/SRC-3 coactivator recruitment assay; activation, % at 8 µM; 200,000 compounds, 0.26% hits; AID 731; in the data active = activation above about 23%
Target sequence (P37231 whole entry, looked up): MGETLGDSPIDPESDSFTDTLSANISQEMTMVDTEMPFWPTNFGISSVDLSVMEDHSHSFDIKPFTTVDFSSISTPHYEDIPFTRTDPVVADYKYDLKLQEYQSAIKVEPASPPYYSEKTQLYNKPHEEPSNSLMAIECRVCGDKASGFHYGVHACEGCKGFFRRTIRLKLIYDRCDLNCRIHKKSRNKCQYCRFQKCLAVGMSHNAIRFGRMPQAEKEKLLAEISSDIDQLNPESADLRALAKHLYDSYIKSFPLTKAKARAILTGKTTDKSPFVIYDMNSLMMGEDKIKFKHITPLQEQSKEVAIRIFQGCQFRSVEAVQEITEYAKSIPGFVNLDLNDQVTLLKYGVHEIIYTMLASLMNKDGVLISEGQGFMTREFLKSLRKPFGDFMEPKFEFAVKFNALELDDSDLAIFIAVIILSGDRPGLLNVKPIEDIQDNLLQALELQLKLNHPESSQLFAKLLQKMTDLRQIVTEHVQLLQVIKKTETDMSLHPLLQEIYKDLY
PPARg SRC-1 ag: PPARgamma-driven SRC-1 recruitment agonism. P37231. PPARgamma-SRC-1 coactivator recruitment biochemical assay. activation, % at 8 µM. 200,000 compounds, 0.41% hits; in the data active = activation above about 19%
TR-FRET SRC-2 ct: TR-FRET artefact, counter-screen to PPARgamma/SRC-2 agonist assay; stronger effect = higher value; 200,000 compounds, 0.4% hits; TR-FRET ratio at 8 µM
PPARg SRC-2 ag: agonists of SRC-2 recruitment by human PPARgamma; PPARgamma LBD-SRC-2 recruitment, biochemical; P37231; AID 1032; activation, % at 8 µM; 200,000 compounds, 0.34% hits; in the data active = activation above about 22%
SRC3 TRFRET art: flags TR-FRET format artefacts in PPARgamma SRC-3 recruitment agonist screen | AID 1048 | TR-FRET artefact counter-screen, PPARgamma/SRC-3 format; stronger effect = higher value | 99,000 compounds, 0.39% hits | TR-FRET ratio at 8 µM
SRC1 TRFRET art: TR-FRET artefact, counter-screen to PPARgamma/SRC-1 agonist assay. TR-FRET detection artefact counter-screen, emission ratio; stronger effect = higher value. AID 1051. 99,000 compounds, 0.34% hits. TR-FRET ratio at 8 µM; in the data active = TR-FRET ratio above about 2300
PPARg SRC2 conf: confirmation of agonists of SRC-2 recruitment by human PPARgamma; 790 compounds, 52% hits; shares compounds with PPARg SRC-3 ag; biochemical SRC-2 recruitment by PPARgamma; activation, % at 8 µM; in the data active = activation above about 22%
PPARg SRC1 ag: human PPARgamma SRC-1 recruitment agonism, confirmation. shares compounds with PPARg SRC-3 ag. PPARgamma–SRC-1 coactivator recruitment biochemical assay. activation, % at 8 µM. 790 compounds, 43% hits. AID 1300; in the data active = activation above about 20%
PPARg SRC3 ag: confirmation of agonists of SRC-3 recruitment by human PPARgamma; shares compounds with PPARg SRC-3 ag; biochemical PPARgamma-SRC-3 coactivator recruitment, agonist mode; activation, % at 8 µM; 790 compounds, 29% hits; AID 1301; in the data active = activation above about 24%
Of the large screens only hits and unclear results are named; the others gave an inactive call (follow-up assays come after a bar, where shown). Rule as the data show it, unless noted: active = TR-FRET ratio above about 2000; inactive = the rest.

Cc1ccc2nsnc2c1NS(=O)(=O)c1c(C)ccc2nsnc12	none (no result: SRC3 TRFRET art, SRC1 TRFRET art)
CCc1ccc(CN(C)C(=O)CCc2nnc(COc3ccccc3)o2)cc1	none
Cc1ccc2nc(NC(=S)NC(=O)c3ccco3)sc2c1	PPARg SRC-1 ag 22, TR-FRET SRC-2 ct 2308, PPARg SRC-2 ag 29, SRC3 TRFRET art 2144, SRC1 TRFRET art 2516 | PPARg SRC2 conf 56 | PPARg SRC1 ag 44 | PPARg SRC3 ag 37
O=C(Oc1ccc(Cl)c2cccnc12)N1CCCCC1	none
Cc1ccc(F)cc1NC(=O)c1ccc(NS(=O)(=O)c2ccc(Br)s2)cc1	none
Cc1nn(-c2ccccn2)c2c1-c1nc(N)ncc1CC2	none (no result: SRC3 TRFRET art, SRC1 TRFRET art)
C(=Nc1cccc2c(N=Cc3ccco3)cccc12)c1ccco1	PPARg SRC-1 ag 26, PPARg SRC-2 ag 22 | PPARg SRC2 conf inactive | PPARg SRC1 ag inactive | PPARg SRC3 ag inactive
O=C(O)COc1ccc2nsnc2c1Cl	PPARg SRC-3 ag 50, PPARg SRC-1 ag 38, TR-FRET SRC-2 ct 2267, PPARg SRC-2 ag 37 (no result: SRC3 TRFRET art, SRC1 TRFRET art) | PPARg SRC2 conf 46 | PPARg SRC1 ag 42 | PPARg SRC3 ag 27
COc1ccc(-c2csc(N(Cc3ccccc3)C(=O)COc3ccc(Cl)cc3)n2)cc1	none (no result: SRC3 TRFRET art, SRC1 TRFRET art)
O=[N+]([O-])c1ccc(COc2cccc(CNc3ccc(F)cc3)c2)cc1	none
CCCCSc1nc(C)nc2c1c(=O)n(C)c(=O)n2C	none (no result: SRC3 TRFRET art, SRC1 TRFRET art)
O=C(CSc1c2c(nc3cc(Cl)ccc13)CCCC2)NCc1ccco1	TR-FRET SRC-2 ct 2007, PPARg SRC-2 ag 26 (no result: SRC3 TRFRET art, SRC1 TRFRET art) | PPARg SRC2 conf 29 | PPARg SRC1 ag 21 | PPARg SRC3 ag inactive
CCOC(=O)N1CCN(C(=O)CSc2ccc3nnc(-c4cccnc4)n3n2)CC1	none
COc1cc(C(=O)Nc2nc3ccc4nc(C)sc4c3s2)cc(OC)c1OC	none (no result: SRC3 TRFRET art, SRC1 TRFRET art)
CCn1c(=O)cc(OCC(=O)N2CCCCCC2)c2ccccc21	none (no result: SRC3 TRFRET art, SRC1 TRFRET art)
CCn1c(=O)cc(SCC(=O)NCCCN2CCN(c3ccccc3F)CC2)c2ccccc21	PPARg SRC-3 ag 96, PPARg SRC-1 ag 65, TR-FRET SRC-2 ct 3692, PPARg SRC-2 ag 79 (no result: SRC3 TRFRET art, SRC1 TRFRET art) | PPARg SRC2 conf 42 | PPARg SRC1 ag 27 | PPARg SRC3 ag 29
C=CCNC(=S)N/N=C/c1cccc([N+](=O)[O-])c1	none
COc1ccc(Br)cc1-c1nc(CCl)cs1	PPARg SRC-3 ag 42.2, PPARg SRC-1 ag 62.1, TR-FRET SRC-2 ct 3230, PPARg SRC-2 ag 61.7, SRC3 TRFRET art 3363, SRC1 TRFRET art 3749 | PPARg SRC2 conf 58.6 | PPARg SRC1 ag 43.1 | PPARg SRC3 ag 41.3
CC(Cc1n[nH]c(=S)o1)c1ccccc1 (configuration not stated)	none
COC(=O)c1ccc(C2C(C(=O)c3cc4ccccc4o3)=C(O)C(=O)N2CCCN(C)C)cc1 (configuration not stated)	PPARg SRC-3 ag 29, PPARg SRC-1 ag 22 (no result: SRC3 TRFRET art, SRC1 TRFRET art) | PPARg SRC2 conf 25 | PPARg SRC1 ag 22 | PPARg SRC3 ag inactive
Cc1ccccc1C1C2=C(Nc3[nH]n(-c4ccccc4)c(=O)c31)c1ccccc1C2=O (configuration not stated)	PPARg SRC-3 ag 35, PPARg SRC-1 ag 23 | PPARg SRC2 conf 23 | PPARg SRC1 ag 30 | PPARg SRC3 ag 35
CCOc1ccc(Br)cc1C(=O)N/N=C/c1ccc([N+](=O)[O-])cc1	none
O=C(CN1CCSCC1)N/N=C/c1cccc(Cl)c1	none
Cc1nn(C)c(C)c1NC(=O)CSc1nc(-c2ccccc2Cl)nc2c1cnn2-c1ccccc1	PPARg SRC-1 ag 19 (no result: SRC3 TRFRET art, SRC1 TRFRET art) | PPARg SRC2 conf inactive | PPARg SRC1 ag inactive | PPARg SRC3 ag inactive
COc1ccc(-c2c3c(nc4sc(C(=O)Nc5ccccc5)c(N)c24)CCC3)cc1	PPARg SRC-3 ag 26.7, PPARg SRC-2 ag 25.6 (no result: SRC3 TRFRET art, SRC1 TRFRET art) | PPARg SRC2 conf 33.2 | PPARg SRC1 ag 19.8 | PPARg SRC3 ag inactive
CN(C)c1ccc(NC(=O)Nc2ccc3snnc3c2)cc1	PPARg SRC-3 ag 36, PPARg SRC-1 ag 23 (no result: SRC3 TRFRET art, SRC1 TRFRET art) | PPARg SRC2 conf inactive | PPARg SRC1 ag inactive | PPARg SRC3 ag inactive
COP(=O)(OC)c1nc(-c2ccccc2)oc1N1CCOCC1	none
O=C(C1=C(O)C(=O)N(CCCN2CCOCC2)C1c1ccccn1)c1cc2ccccc2o1 (configuration not stated)	PPARg SRC-3 ag 35, PPARg SRC-1 ag 21, PPARg SRC-2 ag 25 (no result: SRC3 TRFRET art, SRC1 TRFRET art) | PPARg SRC2 conf inactive | PPARg SRC1 ag inactive | PPARg SRC3 ag inactive
Cn1c(O)c(C(C#N)=C2N=c3ccccc3=N2)c2ccccc21	PPARg SRC-1 ag 22 (no result: SRC3 TRFRET art, SRC1 TRFRET art) | PPARg SRC2 conf inactive | PPARg SRC1 ag inactive | PPARg SRC3 ag inactive
CC(=O)Nc1ccccc1OCC(=O)NCCc1ccc(Cl)cc1Cl	none
Cc1cc2nc(-c3ccc(SCC(=O)Nc4ccc(S(=O)(=O)N5CCCC5)cc4)nc3)[nH]c2cc1C	PPARg SRC-1 ag 31, TR-FRET SRC-2 ct 3000, PPARg SRC-2 ag 39, SRC3 TRFRET art 3472, SRC1 TRFRET art 3103 | PPARg SRC2 conf 79 | PPARg SRC1 ag 62 | PPARg SRC3 ag 50
O=C(C1=C(O)C(=O)N(CCN2CCOCC2)C1c1cccnc1)c1cc2ccccc2o1 (configuration not stated)	none (no result: SRC3 TRFRET art, SRC1 TRFRET art)
CCCCn1c(SCC(=O)Nc2cc(C)on2)nc2ccccc2c1=O	PPARg SRC-1 ag 22 (no result: SRC3 TRFRET art, SRC1 TRFRET art) | PPARg SRC2 conf inactive | PPARg SRC1 ag inactive | PPARg SRC3 ag inactive
Cn1c(=S)[nH]c2c(c1=O)C(C)(C)Cc1ccccc1-2	PPARg SRC-3 ag 24.9, PPARg SRC-1 ag 39.7, TR-FRET SRC-2 ct 2681, PPARg SRC-2 ag 44.7, SRC3 TRFRET art 2669, SRC1 TRFRET art 3109 | PPARg SRC2 conf 36.6 | PPARg SRC1 ag 24.3 | PPARg SRC3 ag 24.2
O=C(CSc1nc2c(c(=O)[nH]1)CCC2)Nc1cccc(Cl)c1	none (no result: SRC3 TRFRET art, SRC1 TRFRET art)
O=c1c(O)c(-c2ccc(O)cc2O)oc2cc(O)cc(O)c12	PPARg SRC-1 ag 23 | PPARg SRC2 conf inactive | PPARg SRC1 ag inactive | PPARg SRC3 ag inactive
O=C(Nc1nc(-c2ccc(S(=O)(=O)N3CCCC3)cc2)cs1)C1COc2ccccc2O1 (configuration not stated)	PPARg SRC-3 ag 33, PPARg SRC-1 ag 20, TR-FRET SRC-2 ct 2533, PPARg SRC-2 ag 22 (no result: SRC3 TRFRET art, SRC1 TRFRET art) | PPARg SRC2 conf 34 | PPARg SRC1 ag 27 | PPARg SRC3 ag inactive
CC(=O)Nc1ccccc1OCc1cnc(Cl)s1	none
CCn1c(SC(=O)NC2CCCCC2)nnc1-c1cccs1	PPARg SRC-3 ag 29, PPARg SRC-1 ag 24, PPARg SRC-2 ag 22 (no result: SRC3 TRFRET art, SRC1 TRFRET art) | PPARg SRC2 conf inactive | PPARg SRC1 ag inactive | PPARg SRC3 ag inactive
Cc1ccc(-c2cc(-c3n[nH]c(=S)o3)c3ccccc3n2)cc1	none

Screens deposited in PubChem BioAssay by The Scripps Research Institute Molecular Screening Center.
